# Screening results (PubChem)
# Pf growth 96h: P. falciparum growth inhibition at 96 hour, primary screen for plastid delayed-death inhibitors. P. falciparum luciferase reporter growth, 96 h. Potency, µM (top dose mostly 28.7 µM), without a hit: at the top dose activity change, negative = inhibition, usual class: inhibitors. 320,000 compounds, 6.9% hits. AID 504834
#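 Luminescence readout: decreased luciferase signal marks inhibited growth of reporter-expressing P. falciparum in infected red cells (2% hematocrit, 0.05% parasitemia final), exposed to compound two generations (96 h, 37 C, 5% CO2).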
# Vaccinia Venus: inhibitors of vaccinia virus (Venus reporter) | Vaccinia virus Venus reporter expression, fluorescence | Potency, µM (series often up to 36.5 µM), without a hit: at the top dose activity change, negative = inhibition, usual class: inhibitors | 330,000 compounds, 0.46% hits; calls by dose curve; tested in A549 cells; note: nearly all actives have a fitted effect of over 30% in size
# Pf growth 48h: inhibits P. falciparum growth in the first generation, 48 h; P. falciparum luciferase growth in erythrocytes, 48 h; Potency, µM (highest dose often 28.7 µM), for inactives: top-dose activity change, negative = inhibition, most hits filed as inhibitors; 310,000 compounds, 5.9% hits; AID 504832
#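 First compound was added to culture medium, then infected red cells at 0.1% parasitemia and 2% hematocrit (final). After incubation at 37 C under 5% CO2, luciferase detection reagent was dispensed and light output recorded.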
# AMA1-RON2 inh: AMA1-RON2 (P. falciparum) interaction inhibition. AlphaScreen AMA1-biotinylated RON2 peptide binding. Potency, µM (doses to about 58.2 µM), inactives show at the top dose activity change, negative = inhibition, actives largely listed as inhibitors. 360,000 compounds, 0.2% hits;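 note: 0% = vehicle wells and -100% = peptide control; nearly all actives have a fitted effect of over 45% in size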
#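 AMA1 (3D7) with his tag at 25 nM final met compounds first, then biotinylated RON2 peptide at 25 nM; detection used donor plus acceptor beads, 10 µg/mL apiece, read by AlphaScreen after 30 min at room temperature.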
# Vaccinia mCherry: vaccinia inhibition (mCherry reporter); Vaccinia virus mCherry reporter infection, fluorescence; Potency, µM (highest dose often 36.5 µM), without a hit: at the top dose activity change, negative = inhibition, hits mostly inhibitors; 310,000 compounds, 0.63% hits; calls by dose curve; tested in A549 cells; note: nearly all actives have a fitted effect of over 35% in size
# * hit, by the source's call; i = inactive; ? = inconclusive; . = not tested or not shown; ! = not active in a repeat; [ ] = dose if it differs, or a comment. An excerpt weighted towards active compounds, which were near 8.7% of everything screened. Unless noted, calls come from the whole dose curve; as a rule, active = well fitted curve in the direction sought with a large enough effect; inconclusive = small, poorly fitted or top-dose-only effect, or another doubt; inactive = no such curve, though single readings can be large; an effect the other way counts as inactive or inconclusive. Unless noted, % is set by controls: 0 for no effect and ±100 for the full control effect; potency is the fitted concentration of half-maximal effect.
SMILES,Pf growth 96h,Vaccinia Venus,Pf growth 48h,AMA1-RON2 inh,Vaccinia mCherry
CCc1cccc(C)c1NC(=O)c1cc(-c2ccncc2)nc2ccccc12,9.28µM*,5.7%,10.4µM*,-7.5%,-5.6%
COc1ccccc1C1CN(CC(=O)NCC2OCCc3ccccc32)Cc2ccccc2O1 (stereo not given),.,-3.9%,.,.,-14.4%
COc1ccccc1CN(Cc1nc2ccccc2c(=O)[nH]1)S(=O)(=O)c1ccc2ccccc2c1,-24.3%,?,5.86µM*,-2.6%,?
COc1cccc(Nc2nnc(SCC(=O)N(CC(C)C)CC(C)C)s2)c1,1.31µM*,-24.3%,?,0.9%,.
CCOc1ccccc1NC(=O)CSC1=C(C#N)C(c2ccco2)C(C(=O)Nc2nc3ccccc3s2)=C(C)N1 (stereo not given),?,-13.8%,9.28µM*,-0.7%,-14.5%
COc1ccc(-c2csc(NC(C)c3nc4cc(Cl)c(N5CCCCC5)cc4n3CCCO)n2)cc1 (stereo not given),.,?,.,47.2%,8.91µM*
CCOC(=O)CNC(=O)c1cc(OC)cc(OC)c1,0.928µM*,-14.0%,28.9%,-2.5%,-19.4%
CCOc1ccc2[nH]c3c(NCCc4ccc(OC)c(OC)c4)ncnc3c2c1,3.7µM*,-6.6%,4.65µM*,-29.0%,?
CC(C)CNC(=S)N1CCC(NC(=O)c2ccco2)CC1,11.7µM*,-1.0%,-3.2%,20.8%,i
CN(C)CCCNc1ncnc2oc(-c3ccccc3)c(-c3ccccc3)c12,13.1µM*,?,16.5µM*,-7.0%,-19.2%
Cc1ccc(NS(=O)(=O)c2cccc3nsnc23)cc1C,4.15µM*,-10.2%,-0.3%,-12.1%,-15.2%
O=C(NC1CCCC(C(F)(F)F)C1)c1ccc([N+](=O)[O-])o1 (stereo not given),.,.,.,0.0%,.
Cc1c(C(=O)NCC(c2ccc(Cl)cc2)N2CCOCC2)oc2ccccc12 (stereo not given),.,-6.4%,.,.,-0.9%
O=C(Nc1cnn(Cc2ccc(Cl)cc2)c1)c1cccs1,6.57µM*,-10.1%,4.65µM*,10.7%,-16.0%
COc1ccc(-c2cc(C(=O)Nc3c(Cl)cc(Cl)cc3Cl)c3ccccc3n2)cc1OC,?,-4.3%,13.1µM*,-3.8%,-9.1%
Cc1ccc(NC(=O)Cn2cc(S(=O)(=O)Cc3ccc(F)cc3)c3ccccc32)cc1Cl,.,-20.0%,.,.,-2.0%
Cc1ccc(NC(=O)c2cc(NC(=O)c3ccco3)ccc2N2CCOCC2)cc1,-1.1%,.,-11.2%,-2.2%,.
C=CCOC(=O)C1=C[C@@H](c2ccc(Br)cc2)[C@H](CCCO)[C@@H](OCC)O1,9.28µM*,-6.5%,?,7.5%,-22.2%
COc1cccc(C2NC(=O)CCC2[N+](=O)[O-])c1OC (stereo not given),40.9%,-0.6%,3.3%,-3.7%,?
CC(C)Oc1ccc(CN2CCCC(CO)(Cc3ccc(F)cc3)C2)cc1 (stereo not given),10.4%,-16.6%,?,2.2%,-10.4%
COc1cccc(N2CCN(C(=O)c3c4c(nc5ccccc35)C(=O)N(C3CCCCC3)C4)CC2)c1,.,-9.9%,.,.,-18.7%
COc1ccc(C(Cl)=C(c2ccc(OC)cc2)c2ccc(OC)cc2)cc1,?,-10.7%,9.28µM*,-2.8%,-19.1%
S=C(NC1CCCCC1)N(CCc1nc2ccccc2[nH]1)C1CCCC1,13.1µM*,-18.2%,?,19.1%,-20.2%
CCCNC(=O)Cn1c(=O)/c(=C\c2ccc(-c3ccc([N+](=O)[O-])cc3)o2)s/c1=C\C(=O)C(C)(C)C,?,51.4%,9.28µM*,-7.8%,0.1%
COc1cccc(C2CC(c3ccccc3Cl)n3nc(N)nc3N2)c1 (stereo not given),-15.8%,.,-9.2%,0.0%,.
SMILES,Pf growth 96h,Vaccinia Venus,Pf growth 48h,AMA1-RON2 inh,Vaccinia mCherry
Nn1cc(-c2ccccc2)nc1SCC(=O)N1CCN(S(=O)(=O)c2ccc(Cl)cc2)CC1,?,.,?,-17.4%,.
Cc1cc(N2CCCC2)nc2ccc(NC(=S)NCCCN3CCC(C)CC3)cc12,-23.9%,?,?,14.3%,14.1µM*
CCOc1cc(NC(=S)NCC2CCCO2)c(OCC)cc1NC(=O)c1cccc(C)c1 (stereo not given),11.7µM*,.,?,-20.4%,.
CCN1CCN(c2ccc(S(=O)(=O)N3CCOCC3)cc2NC(=O)/C=C/c2cccc(OC)c2OC)CC1,?,-16.5%,?,6.2%,i
Cc1cc(Cl)c(S(=O)(=O)N2CCN(c3ccc(F)cc3)CC2)cc1OCC(=O)NC1CCCCC1,6.57µM*,.,.,3.4%,.
CCc1ccc(-c2nc(CSCC(=O)NCc3ccc(C)cc3)c(C)o2)cc1,.,-10.9%[7.34 µM],.,.,-9.8%[7.34 µM]
CCN1CCc2nc(NC(=O)CC(c3ccccc3)c3ccccc3)sc2C1,10.4µM*,-16.7%,5.86µM*,-6.6%,-3.4%
CCCc1nc2c(C)cc(C)cc2c(N)c1CC,10.4µM*,.,9.28µM*,-7.7%,.
CCCc1cc2c(=O)c(-c3ccc4c(c3)OCCO4)c(C)oc2cc1OS(C)(=O)=O,?,?,?,-6.6%,?
COc1ccc2[nH]c3c(NCCN4CCCCC4)ncnc3c2c1,20.1%,.,2.08µM*,.,.
CCOC(=O)c1c(C)[nH]c(C)c1S(=O)(=O)N1CCN(c2ccc(Cl)cc2)CC1,.,-12.2%,.,.,-22.2%
CCOC(=O)c1ccc(-c2c(-c3ccccc3OC)sc3cc4c(cc23)OCO4)cc1F,?,-17.9%,1.85µM*,42.2%,i
Cc1ccc(S(=O)(=O)c2nc(-c3cccs3)oc2SCc2ccc(F)cc2)cc1,.,-18.6%,.,.,-9.4%
Cc1ccc(NC(=O)COc2ccc3oc4c(c3c2)CCCC4)c(C)c1,.,-10.7%,.,.,-15.4%
COc1cc(-c2nnc(SCC(=O)NCc3ccccc3Cl)o2)cc(OC)c1OC,.,-14.9%,.,.,-24.1%
Cc1cc(C)c(CN2CCC(n3nccc3NC(=O)CCOc3ccccc3)CC2)cc1C,13.1µM*,.,?,-11.7%,.
CCCCCCSc1cc(-c2nc3ccc(C)cn3c2NCc2ccccc2)ccc1OC,10.4µM*,-22.1%,4.15µM*,34.9%,-14.9%
Cc1sc2ccccc2c1CC1=NCCN1,8.49µM*!,5.3%,?,6.2%,-2.7%
CC(C)(C)NC(=O)C[C@H]1C[C@H](C(=O)N2CCCCC2)[C@@]2(C)c3[nH]c4ccc(Cl)cc4c3CCN2C1=O,.,?,.,0.0%,i
COc1ccc(N2CCN(C(=O)Cn3nc(Cc4cccnc4)c4ccccc4c3=O)CC2)cc1,.,-10.9%,.,.,-15.6%
CCCS(=O)(=O)c1c(S(=O)(=O)CCC)c2ccc(C(N)=O)cn2c1C(=O)c1ccc(F)cc1,128.4%,-10.4%,-5.5%,5.2%,-0.5%
CCN1C(=O)c2ccccc2S(=O)c2ccc(C(=O)N3CCN(c4ccccc4OC)CC3)cc21 (stereo not given),.,-7.5%,.,.,-3.3%
COc1ccc(CNC(=O)CCn2cccn2)cc1,.,3.9%,.,.,8.0%
CCCCOC(=O)C1=C(C)NC2=C(C(=O)CCC2)C1c1cc(OC)ccc1OC (stereo not given),13.1µM*,-0.3%,.,-8.5%,-4.9%
